PABP FP inh: PABP-poly(A) binding inhibition; P11940; PABP-poly(A) RNA binding, fluorescence polarization; calls only at 35 µM; hit rate 1% among 290,000; AID 2014;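 also: calls also rest on retests at 20 µM and on dose response follow-up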
Efa HMGR inh: inhibitors of class II HMG-CoA reductase from Enterococcus faecalis | hit rate 0.41% among 190,000 | purified E. faecalis HMGR, NADPH absorbance 340 nm kinetic | AID 1066 | inhibition, % at 10 µM;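 active = inhibition above a set limit, the median over all tested compounds plus 3 SD, cut at about 9.5% in these data; inconclusive = no clear call, values can overlap the other calls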;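 also: enzyme runs in reverse so mevalonate oxidation gives rising NADPH absorbance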
eIF4H FP inh: inhibitors of RNA binding by human eIF4H. Q15056. eIF4H fluorescence polarization binding assay. AID 2012. inhibition, % at 35 µM. hit rate 0.94% among 290,000;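 also: calls also rest on retests at 20 µM and on dose response follow-up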
PHOSPHO1 inh: inhibitors of human PHOSPHO1 phosphatase; recombinant PHOSPHO1, absorbance phosphatase assay; inhibition, % at 13.3 µM; hit rate 1.1% among 290,000; AID 1565; in the data active = inhibition above about 60%
Target sequence (Q8TCT1 whole entry, looked up): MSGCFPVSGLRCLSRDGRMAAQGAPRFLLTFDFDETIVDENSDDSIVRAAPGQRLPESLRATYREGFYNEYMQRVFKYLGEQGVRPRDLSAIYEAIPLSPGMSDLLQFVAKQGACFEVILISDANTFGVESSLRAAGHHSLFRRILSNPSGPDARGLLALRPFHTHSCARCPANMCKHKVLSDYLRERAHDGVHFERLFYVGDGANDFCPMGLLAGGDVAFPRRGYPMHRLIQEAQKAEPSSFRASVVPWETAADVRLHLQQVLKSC
MLLE-PAM2 inh: blocks PAM2 peptide binding to the PABP1 MLLE domain; P11940; GST-MLLE / FITC-PAM2 fluorescence polarization; inhibition, % at 20 µM; hit rate 0.36% among 360,000; AID 588489; in the data active = inhibition above about 35%, passing the limit was not always enough
A number is an active result; – = inactive; ? = inconclusive; · = no result shown; + = active, no number; ! = a repeat was not active. Shown are actives, neighbours in structure and some others; about 2.4% of the full set was active somewhere. Unless noted, no rule for the calls is given here.

SMILES	PABP FP inh	Efa HMGR inh	eIF4H FP inh	PHOSPHO1 inh	MLLE-PAM2 inh
NC(=O)CSCc1nc2ccccc2s1	+	–	55	–	–
COc1ccc(S(=O)(=O)N2CCCOC2CNC(=O)C(=O)NCCCn2ccnc2)cc1 (configuration not stated)	–	–	–	61	–
CCOc1ccc(-c2nc(=S)[nH][nH]2)cc1	–	–	–	100.3	–
CCOC(=O)CC1Sc2ccccc2NC1=O (configuration not stated)	–	–	–	–	–
Cc1ccc(NC(=O)CN2C(=O)S/C(=C\c3ccc(-c4cccc(C(=O)O)c4C)o3)C2=O)cc1	+	–	74	–	·
CC(C)(CO)CNC(=O)CCc1nnc(C2(c3ccc(Cl)cc3)CCC2)o1	–	–	–	–	–
CC(NC(=O)COC(=O)CNS(=O)(=O)/C=C/c1ccccc1)c1ccccc1 (configuration not stated)	·	·	·	·	–
O=C(Nc1ccnn1C1CCN(CCCc2ccccc2)CC1)c1cccc(F)c1	–	·	–	–	–
O=C(NCCC(=O)N1CCN(S(=O)(=O)c2ccccc2Cl)CC1)Nc1ccccc1	·	·	·	·	–
Cc1cc(-n2c(C)cc(C(=O)CSc3ccc4c(c3)OCCO4)c2C)no1	–	–	–	71.1	–
COCC1CCN(Cc2cn[nH]c2-c2cc(OC)c(OC)c(OC)c2)CC1	–	11	–	–	–
CC(C)[N+](C)(C)CC(O)CN(c1ccccc1)c1ccccc1 (configuration not stated)	+	–	–	85	–
c1ccc(-c2nn3c(-c4ccco4)nnc3s2)nc1	–	–	–	–	–
O=C(Nc1ccccc1)Nc1ccc(C(=O)N2CCCC2)cc1	–	9.6	–	–	–
O=S(=O)(NCc1cn2ccccc2n1)c1ccccc1F	–	·	–	–	–
CCCNC(=O)c1cc(C2CCCCN2C(=O)CCCc2ccccc2)on1 (configuration not stated)	·	·	·	·	–
Cc1c(CC(=O)N2CCC(O)CC2)c(=O)oc2cc3c(cc12)CCC1(CCCCC1)O3	·	·	·	·	–
O=C1c2c(O)cc(O)cc2O[C@@]12c1c(cc(O)c3c1O[C@H](c1ccc(O)cc1)[C@@H](O)C3)O[C@@H]2c1ccc(O)cc1	–	9.6	–	–	–
CCOC(=O)c1c(N2C(=O)CC(Sc3ccccc3C(=O)O)C2=O)sc2c1CCCC2 (configuration not stated)	–	–	–	–	49
O=C(/C=C/c1ccc(OCCCF)cc1)Nc1ccnc(-c2cccnc2)n1	+	–	102	–	–
O=[N+]([O-])c1cccc(NC(=S)N2CCN(c3ccccn3)CC2)c1	–	·	–	–	–
O=C(CCN1C(=O)C2CCCCC2C1=O)N1CCN(S(=O)(=O)c2c(F)cccc2F)CC1 (configuration not stated)	·	·	·	·	–
COc1ccc(C)cc1NC(=O)/C=C/c1ccc(OC)c(S(=O)(=O)N2CCOCC2)c1	·	·	·	·	–
COc1ccc(CN2C(=O)CCC2(C)c2nc3ccccc3[nH]2)cc1 (configuration not stated)	·	·	·	·	–
Cc1ccc(OCC(O)CN2C(=O)NC(C)(C)C2=O)cc1C (configuration not stated)	–	–	–	–	–
SMILES	PABP FP inh	Efa HMGR inh	eIF4H FP inh	PHOSPHO1 inh	MLLE-PAM2 inh
COC(Cc1n[nH]c(=S)n1-c1ccccc1)OC	–	–	–	79	–
COC(=O)C1(C)NC(c2cccc(C)c2)C2C(=O)N(c3ccccc3)C(=O)C21 (configuration not stated)	·	·	·	·	–
COc1ccc(-c2cn3c(C)c(C(=O)Nc4ccncc4)sc3n2)cc1	–	–	–	94	–
CC(Sc1nn(-c2ccccc2)c(=S)s1)C(=O)NCC1CCCO1 (configuration not stated)	·	·	·	·	–
CCC1CCCCN1S(=O)(=O)c1ccc(NC(=O)C2CCCO2)cc1 (configuration not stated)	–	·	–	–	–
CC(C)(C)c1ccc(-c2nc(C=O)c3ccccn23)cc1	–	–	–	–	–
NC(=O)c1sc2nc3c(c(-c4ccco4)c2c1N)CCCC3	–	·	–	–	–
O=C(NCC1OCCCN1S(=O)(=O)c1cc(F)ccc1F)C(=O)NC1CCCCC1 (configuration not stated)	?	9.6	–	–	–
CC(C)C(=O)NC(=S)Nc1c(Cl)ccc2nsnc12	+	·	79	–	–
COc1ccc(N2CCN(c3nc(=S)n(-c4ccccc4)c(C)c3C(C)=O)CC2)cc1	+	–	68	–	–

From PubChem BioAssay
